Only some compounds are listed: those with a hit (about 7.3% of all), similar ones and a draw of the others.
Rab9 prom act: Rab9 promoter activation; Potency, µM (titrated, usually from 9.22 µM), without a hit: at the top dose activation, negative = inhibition, hits mostly activators; 2.8% of 320,000 active; AID 485297; Huh7 Rab9 promoter-luciferase reporter, luminescence, 24 h; also: % of control where 0% means no effect; nearly all actives have a fitted effect of over 60% in size
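Luminescence from Amplite-detected luciferase (10 minutes, ambient) reports Rab9 promoter activation. Before that, stable Rab9-luciferase Huh7 cells (1500/well, reduced-serum OP-MEM I plus 10% FBS) were exposed to compound for 24 hours at 37C.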
SMN2 splice enh: SMN2 splice variant enhancement; HEK293 SMN2-luciferase splicing reporter, luminescence, 30-36 h; Potency, µM (titrated, usually from 46.1 µM), without a hit: top-dose activity change, positive = activation, usual class: activators; 2.8% of 210,000 active; AID 1458; also: % of control where 0% means no effect; nearly all actives have a fitted effect of over 55% in size
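HEK293 cells carry an SMN2 minigene-luciferase reporter in which exon 7 inclusion puts luciferase in frame. Cells were seeded at 2000 cells/well, attached for 10-12 hours, then exposed to compounds for 30-36 hours at 37C before ONE-Glo luminescence.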
NPC1 prom act: NPC1 promoter activation. Potency, µM (titrated, usually from 9.22 µM), for the others: top-dose activation, actives largely listed as activators. 2.4% of 320,000 active. AID 485313. Huh7 NPC1 promoter luciferase reporter, 24 h; also: % of control where 0% means no effect; nearly all actives have a fitted effect of over 60% in size
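NPC1 promoter–luciferase Huh7 cells; 24 h compound; luminescence.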
FLuc counter: inhibits or activates purified firefly luciferase, miR-21 counter-screen; Potency, µM (doses to about 57.5 µM), without a hit: top-dose activity change, negative = inhibition, usual class: inhibitors; 6.9% of 360,000 active; P08659; purified FLuc, Km substrates, luminescence inhibition;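 also: plate controls were vehicle for no effect and reference inhibitor for full effect; nearly all actives have a fitted effect of over 55% in size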
Target sequence (P08659 whole entry, looked up): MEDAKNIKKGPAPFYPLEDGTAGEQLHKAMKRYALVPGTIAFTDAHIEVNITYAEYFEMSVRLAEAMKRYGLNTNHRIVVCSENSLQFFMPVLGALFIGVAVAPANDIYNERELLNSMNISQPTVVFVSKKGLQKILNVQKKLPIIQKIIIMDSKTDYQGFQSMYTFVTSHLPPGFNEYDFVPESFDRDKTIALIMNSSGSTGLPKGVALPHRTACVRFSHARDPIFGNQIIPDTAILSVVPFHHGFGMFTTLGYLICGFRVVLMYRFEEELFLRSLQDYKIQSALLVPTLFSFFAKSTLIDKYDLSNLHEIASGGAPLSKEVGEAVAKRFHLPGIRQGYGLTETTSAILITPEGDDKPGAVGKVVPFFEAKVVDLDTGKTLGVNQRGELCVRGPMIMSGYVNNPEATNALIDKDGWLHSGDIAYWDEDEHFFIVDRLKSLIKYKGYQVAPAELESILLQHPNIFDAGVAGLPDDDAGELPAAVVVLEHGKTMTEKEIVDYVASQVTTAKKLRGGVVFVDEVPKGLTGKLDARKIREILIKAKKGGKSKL
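Purified P. pyralis luciferase (10nM final) with 10uM D-luciferin and 10uM ATP (Km levels) in 50mM Tris acetate pH 7.5, 10mM Mg acetate, 0.01% Tween-20, 0.05% BSA; qHTS 6-point titration, ~60 µM downward; luminescence read.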
KinaseGlo FLuc: blocks Kinase-Glo luciferase, a counter-screen artifact; Q27757; Kinase-Glo luciferase, ATP luminescence, 8 min; AID 1379; 0.28% of 200,000 active; Potency, µM (top dose mostly 38.3 µM), for the others: top-dose activity change, negative = inhibition, most hits filed as inhibitors; also: % is scaled to controls: 0 for no effect and ±100 for the full control effect; nearly all actives have a fitted effect of over 60% in size
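Substrate mix (final 50 mM imidazole pH 7.2, 50 mM KCl, 7 mM MgCl2, 10 uM ATP, 0.01% Tween 20, 0.05% BSA) plus pin-tool compound, then Kinase-Glo detection mix; 8 min ambient, luminescence read.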
Starred values were filed as active, the others as inactive; u = inconclusive; x = no result given; [ ] = remark or other dose. Calls follow the shape of the dose curve; as a rule, active = well fitted curve in the direction sought with a large enough effect; inconclusive = small, poorly fitted or top-dose-only effect, or another doubt; inactive = no such curve, though single readings can be large; an effect the other way counts as inactive or inconclusive. Potency is read from the fitted curve at half-maximal effect.

SMILES	Rab9 prom act	SMN2 splice enh	NPC1 prom act	FLuc counter	KinaseGlo FLuc
CC1CCCCC1NC(=O)/C(C#N)=C/c1ccc2c(c1)OCCO2 (centres undefined)	0.7%	-7.3%	0.0%	u	-0.5%
O=C(Cn1cc(SCc2cccc(Cl)c2)c2ccccc21)N1CCCCCC1	x	x	x	-4.9%	x
Cc1oc(-c2cccc(Br)c2)nc1Cn1c(SCc2cccc(F)c2)nc2cccnc21	x	x	x	0.9%	x
COc1ccc(CCNC(=O)NC23CC4CC(CC(C4)C2)C3)cc1	19.5%	-18.3%	19.0%	u	-1.6%
Cc1cc2c(=O)oc(-c3ccccc3Br)nc2s1	-3.2%	x	0.5%	7.57µM*	x
CC1CCN(S(=O)(=O)c2ccc3c(c2)N(CC(=O)NCc2ccccc2)C(=O)CO3)CC1	x	-6.8%	x	-4.2%	x
Cc1cc2cc(CNC(=O)Nc3ccccc3)ccc2[nH]1	u	u	u	19µM*	-1.6%
N#C/C(=N\Nc1ccccc1)C(=N)N1CCCCCC1	1µM*	x	1.78µM*	3.38µM*	x
CCN(CC)c1ccc(C(=O)NNC(=O)CN2C(=O)NC(C)(c3ccccc3)C2=O)cc1 (centres undefined)	-2.0%	x	1.9%	5.36µM*	x
COc1cc(Cl)c(C)cc1NC(=O)c1cccc(OC)c1OC	u	u	u	6.75µM*	-3.4%
COc1ccc(S(=O)(=O)N(CCc2ccccc2)CC(=O)Nc2cc(C)cc(C)c2)cc1OC	x	-20.2%	x	-2.2%	x
Cc1cc(C(=O)N(C)C2CCCCC2)no1	0.1%	x	3.7%	0.2%	x
Nc1ccc(S(=O)(=O)O)cn1	-0.9%	-5.0%	-2.1%	1.3%	1.8%
COc1ccc2c(Cl)c(C(N)=O)sc2c1	21.2%	16.2%	12.9%	15.1µM*	-0.5%
Cn1c(COc2ccc(C(=O)O)cc2)nc2ccccc21	-0.3%[1.84 µM]	x	-3.6%	-19.5%	x
C/C(=N\NC(=O)c1ccc(Br)cc1)c1ccccc1	1.26µM*	12.6µM*	0.562µM*	3.38µM*	-8.8%
O=C(NN1CCOCC1)c1cc(-c2ccccc2)nc2ccccc12	-7.2%	-11.6%	1.5%	0.6%	2.1%
O=C(N/N=C/c1cn(-c2cccs2)nc1-c1ccccc1)c1ccccc1O	-3.8%	x	-2.1%	9.53µM*	u
O=C(Cc1ccccc1)Nc1nnc(SCC(=O)NC2CCCC2)s1	-6.0%	3.2%	2.4%	-1.5%	-0.1%
COCCc1nc2ccc(C(=O)N(C)Cc3cccc(-n4cccn4)c3)cc2o1	2.82µM*	x	2.82µM*	21.3µM*	x
Cc1cccc(Cn2c(SCc3ccc(C(=O)NCc4ccccc4F)cc3)nc3ccncc32)c1	x	-13.1%	x	-0.1%	x
COCCCNC(=S)NNC(=O)c1cc(-c2ccncc2)nc2ccccc12	0.2%	x	-0.8%	8.49µM*	x
COc1ccc(-n2nc(C(=O)NCC(=O)N3CCC(C)CC3)c3ccccc3c2=O)cc1	u	x	u	2.13µM*	x
Cc1ccc(C(=O)Nn2c(O)c(C=C3N=c4ccccc4=N3)sc2=S)cc1	5.5%	29.3%	0.5%	u	-2.2%
Cc1ccc2[nH]c(O)c(N=Nc3ccccc3C)c2c1	20.8%	x	u	u	x
SMILES	Rab9 prom act	SMN2 splice enh	NPC1 prom act	FLuc counter	KinaseGlo FLuc
CCN(CC)c1ccc(CN2CCC(C(=O)NCc3ccc(C)cc3)CC2)cc1	12.5%	x	0.2%	23.9µM*	-1.7%
CC1CCc2sc(C(=O)NNS(=O)(=O)c3ccc(F)c(F)c3F)cc2C1 (centres undefined)	0.0%	x	-0.2%	10.7µM*	x
Oc1ccccc1-c1cc(-c2ccc3c(c2)OCCO3)n[nH]1	0.708µM*	3.16µM*	0.501µM*	0.338µM*	-7.2%
CN(C)c1ccc(N=Nc2ccccc2C(=O)OCC(=O)N2CCCCCC2)cc1	21.8%	25.1µM*	18.4%	u	-4.7%
Cc1ccccc1Nc1nnc(SCC2CCCCO2)s1 (centres undefined)	2.82µM*	11.2µM*	0.708µM*	2.39µM*	-27.6%
COc1cccc(NC(=O)CSc2ncnc3c2oc2ccccc23)c1	-4.8%	-16.9%	-2.7%	-1.6%	15.3%
CCOC(=O)c1cc(-c2ccc(OC)cc2)n[nH]1	u	x	u	16.9µM*	x
Cc1ccc(S(=O)(=O)N2CCCN(C(=O)c3cc4ccccc4[nH]3)CC2)cc1	9.2%	x	5.8%	19µM*	x
O=C(Oc1ccc2c(c1)OCO2)c1ccc(F)cc1Cl	u	-11.6%	3.6%	2.69µM*	u
COc1ccccc1CNC(=O)c1cnc(N(C)C)nc1	x	x	x	-3.7%	x
Cc1cc(=O)[nH]c(=S)n1-c1ccccc1	-6.0%	-13.0%	-0.2%	12.8%	0.4%
Cc1ccc(-c2nn3c(=O)cc(CN4CCN(C(=O)Nc5cc(Cl)ccc5C)CC4)nc3s2)cc1	x	x	x	-7.2%	x
Cc1cc(/C=C2\C(=O)NN(c3ccccc3)C2=O)c(C)n1-c1ccccc1O	2.82µM*	x	2.82µM*	1.35µM*	x
COc1cc(-c2noc(-c3ccccc3C(=O)NCc3ccco3)n2)cc(OC)c1OC	-4.6%	29.9%	0.2%	-2.2%	1.3%
O=C(O)c1cccc(-c2nnn(Cc3ccccc3Cl)n2)c1	0.398µM*	1.58µM*	0.447µM*	3.01µM*	0.2%
CN1CCN(NC(=O)c2cc(-c3ccc(Br)s3)nc3ccccc23)CC1	-1.3%	x	-5.5%	u	x
O=C(CC(Nc1ccc(Cl)cc1Cl)C(=O)O)c1ccccc1 (centres undefined)	10.1%	x	5.8%	2.69µM*	x
COc1cccc(C2C(=O)N(C3CCCCC3)CC(=O)N2CCc2ccc(OC)c(OC)c2)c1 (centres undefined)	x	x	x	-0.5%	x
O=C1c2[nH]nc(-c3ccccc3O)c2C(c2ccc(Cl)cc2)N1CCc1ccccc1 (centres undefined)	x	-29.9%	x	-4.8%	x
Cc1c(-c2ccccn2)c(=O)[nH]n1-c1ccc(F)cc1	0.501µM*	5.62µM*	3.55µM*	3.01µM*	-2.4%
Cc1ccc2c(c1)cc1c(=O)n(CC(=O)NC(C)CCc3ccccc3)nc(C)n12 (centres undefined)	x	-7.0%	x	0.8%	x
COc1cc(/C=C/c2nc3ccccc3s2)cc(OC)c1O	u	24.0%	6.9%	19µM*	-4.2%

Screening results deposited in PubChem BioAssay by National Center for Advancing Translational Sciences (NCATS).
